Hits are enriched below; roughly 12% of the tested compounds scored in any of these assays.
HP1b binding inh – HP1-beta chromodomain-methylated histone interaction inhibition; P83916; AlphaScreen HP1-beta / biotin-H3K9me3 peptide binding; Potency, µM (doses to about 114 µM), for the others: at the top dose activity change, negative = inhibition, usual class: inhibitors; hit rate 0.56% among 390,000; further: nearly all actives have a fitted effect of over 70% in size
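Compound inhibition of the preformed complex between 50 nM HP1-beta and 50 nM biotinylated H3K9me3 peptide was read by AlphaScreen. Buffer was PBS pH 7.4 with 0.01% Tween-20. Incubations ran 30 min at room temperature, with 10 ug/mL donor/acceptor beads.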
G9a inh – inhibitors of human histone lysine methyltransferase G9a; Q96KQ7; G9a H3K9 monomethylation, AlphaScreen, 2 h; Potency, µM (highest dose often 102 µM), without a hit: top-dose activity, negative = inhibition, usual class: inhibitors; hit rate 8.8% among 350,000; further: on the % scale 0 is the no-effect control and ±100 the full control effect; nearly all actives have a fitted effect of over 75% in size
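G9a (20 nM) preincubated 15 min RT with compounds, then 500 nM biotinylated H3K9 peptide and 20 uM SAM added; 2 h RT reaction. Monomethyl-H3K9 product detected by AlphaScreen with anti-H3K9me1 antibody, streptavidin donor and anti-rabbit IgG acceptor beads.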
L3MBTL1 block – blocks human L3MBTL1. Q9Y468. AlphaScreen L3MBTL1–H3K9me1 peptide binding. Potency, µM (series often up to 57.1 µM), for the others: top-dose activity, negative = inhibition, usual class: inhibitors. hit rate 0.66% among 230,000. AID 485360; further: on the % scale 0 is the no-effect control and ±100 the full control effect; nearly all actives have a fitted effect of over 60% in size
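AlphaScreen proximity signal between nickel-chelate acceptor and streptavidin donor beads (final 10 ug/mL) reports binding of 50 nM L3MBTL1 to 75 nM biotin-H3 K9me1 peptide; complex incubated with compounds 30 min at room temperature; cefsulodin titration as control.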
Sfp PPTase inh – Sfp phosphopantetheinyl transferase inhibition; Q9F4F7; Biochemical Sfp PPTase activity, qHTS; Potency, µM, for the others: largest response in the series, negative = inhibition, most hits filed as inhibitors; hit rate 3.5% among 310,000; AID 1490;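 further: the enzyme is Sfp with the accession as filed and its product quenches rhodamine fluorescence; 0% = enzyme reaction without inhibitor and -100% = no enzyme wells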
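After 15 min at room temperature with compound, 15 nM Sfp received 5 uM rhodamine-CoA plus 12.5 uM BHQ-2-ybbR (50 mM Hepes pH 7.6, 10 mM MgCl2). Rate came from the fluorescence difference over 30 min, ex 525/em 598 nm.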
JMJD2A Tudor inh – blocks the human JMJD2A Tudor domain; O75164; AlphaScreen JMJD2A-Tudor / H3K4me3 peptide binding; Potency, µM (series often up to 114 µM), for inactives: at the top dose activity change, negative = inhibition, hits mostly inhibitors; hit rate 4.4% among 390,000; further: on the % scale 0 is the no-effect control and ±100 the full control effect; nearly all actives have a fitted effect of over 50% in size
BAZ2B inh – blocks human BAZ2B; Potency, µM (doses to about 114 µM), inactives show at the highest dose activity change, negative = inhibition, actives largely listed as inhibitors; Q9UIF8; hit rate 4.4% among 360,000; AlphaScreen BAZ2B-H3K14Ac peptide displacement; AID 504333; further: on the % scale 0 is the no-effect control and ±100 the full control effect; nearly all actives have a fitted effect of over 60% in size
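BAZ2B (50 nM) with biotin-H3(5-23)K14Ac peptide (50 nM) in PBS pH 7.4, 0.01% Tween-20, preformed 30 min, then compound 30 min at room temperature; top concentration 110uM. AlphaScreen streptavidin donor/nickel chelate acceptor beads (10 ug/mL final), 20 min dark, signal read.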
* = called active by the depositor; ? = inconclusive; . = no result shown; [ ] = another dose, or the depositor's remark. The call rests on the fitted dose curve; in most records, active means well fitted curve in the direction sought with a large enough effect; inconclusive means small, poorly fitted or top-dose-only effect, or another doubt; inactive means no such curve, though single readings can be large; an effect the other way counts as inactive or inconclusive. Potency means the concentration at half of the fitted maximal effect.

SMILES	HP1b binding inh	G9a inh	L3MBTL1 block	Sfp PPTase inh	JMJD2A Tudor inh	BAZ2B inh
COc1ccc2nc(C)cc(Nc3ccc(N4CCN(C)CC4)cc3)c2c1	14.2%	44.7µM*	.	0.4%	-35.5%	?
Cc1cc(C)c(S(=O)(=O)NCC(c2ccco2)N2CCOCC2)c(C)c1 (stereo unspecified)	24.2%	-20.3%[59 µM]	.	.	-10.1%	-13.3%
O=C(O)C(C(=O)/C=C/c1ccco1)=C1SCCS1	70.8µM*	?	?	28.2µM*	56.2µM*	50.1µM*
CCCSc1cc(N2CCN(C)CC2)nc(-c2ccc(OC)cc2)n1	-25.4%	50.1µM*	.	-11.3%	?	50.1µM*
CCOC(=O)c1c(-c2ccc(C)cc2)csc1NC(=O)C1CCCO1 (stereo unspecified)	65.9%	-0.7%[59 µM]	11.4%	-14.1%	26.2%	5.0%
COCCNC(=O)c1cnn(-c2ccc(C)cc2C)c1C1CCN(C(=O)OC(C)(C)C)CC1	43.3%	-2.9%[59 µM]	.	.	-14.6%	5.7%[57.1 µM]
COc1cc(NC(=S)Nc2cccc(Cl)c2Cl)c(OC)cc1Cl	-11.2%	?	-1.7%	50.1µM*	-18.4%	8.1%
O=C(COc1ccccc1)NCc1n[nH]c(=S)n1-c1ccccc1	39.5%	20µM*	.	2.8%	8.91µM*	-17.9%
O=C(O)Cn1cnc2ccccc2c1=O	24.4%	-21.5%	.	9.6%	-0.5%	-29.9%
CN(CC(=O)NCc1ccc(Cl)cc1)S(=O)(=O)c1ccc2[nH]c3c(c2c1)CCCC3	-2.4%	10µM*	.	.	?	-28.7%
CCN1CCN(Cc2ccc(OC)c(OCc3ccccc3)c2)CC1	8.2%	?	.	2.4%	-19.0%	-37.7%
N/C(=N\OC(=O)c1ccc(Cl)cc1)c1ccccn1	16.4%	.	10.2%	0.4%	-18.5%	9.4%
O=C(OCC(=O)N1CCC(Cc2ccccc2)CC1)c1ccccc1NCCO	28.8%	-7.3%	10.1%	.	12.6%	13.2%
O=C(CCl)N(Cc1ccccc1)c1ccccc1	74.1%	-33.2%	20.0%	10.7%	5.8%	-10.7%
Cc1ccc(-n2nnnc2SCC(=O)N2CCc3ccccc3C2)cc1	40.4%	?	6.0%	1.5%	1.3%	8.2%
CN(C)c1ccc(C(CNC(=O)c2ccccc2Cl)N2CCc3ccccc32)cc1 (stereo unspecified)	?	14.1µM*	.	.	17.8µM*	12.6µM*
COc1cc(OC)c(NC(=O)Nc2ccc3c(c2)N(C)C(=O)c2ccccc2S3)cc1Cl	12.4%	-7.2%[59 µM]	.	.	-32.5%	-22.0%
O=c1[nH]c(=O)c2[nH]c(=S)[nH]c2[nH]1	10µM*	.	.	.	2.51µM*	.
CCN(CC)c1ccc(NC(=O)c2cc(C)nc3c2c(C)nn3-c2ccc(C)cc2)c(C)c1	26.0%	-44.2%[59 µM]	.	.	-4.5%	9.2%[57.1 µM]
COc1cccc(CNC(=O)c2ccc3c(c2)nnn3C2CCCC2)c1	33.4%	4.3%[59 µM]	.	.	2.3%	1.2%
Oc1nc(Nc2cccc(Cl)c2)sc1/C=C1\C=Nc2ccccc21	-16.6%	?	-7.0%	-2.2%	?	-38.0%
O=c1c2ccccc2sn1-c1ccc(S(=O)(=O)N2CCOCC2)cc1	?	.	.	.	50.1µM*	.
COc1ccc2[nH]c3c(=O)n(CCCCC(=O)N4CCCC4)c(=S)[nH]c3c2c1	23.8%	2.24µM*	-2.5%	-9.1%	3.55µM*	-2.3%
CC(C)OC(=O)c1cccnc1SCC(=O)N(C)c1ccccc1	22.5%	3.2%	.	-4.4%	-2.6%	9.2%
CCc1nnc(NC(=O)CN2CCN(C3CCCCC3)CC2)s1	-18.7%	10µM*	.	89.1µM*	7.08µM*	?
SMILES	HP1b binding inh	G9a inh	L3MBTL1 block	Sfp PPTase inh	JMJD2A Tudor inh	BAZ2B inh
COc1ccc(-c2[nH]c(-c3cc(OC)c4c(c3)OCO4)nc2-c2ccccc2)cc1	?	39.8µM*	-16.5%	25.9%	?	?
O=C1/C(=C/c2ccccc2)SC(=S)N1CC(=O)N1CCCCC1c1cccnc1 (stereo unspecified)	-14.7%	39.8µM*	.	-14.8%	35.5µM*	31.6µM*
CCc1ccc(CNC(=O)c2nn(-c3ccc(OC)c(Cl)c3)c(=O)c3c2c2ccccc2n3C)cc1	44.4%	2.6%[59 µM]	.	.	-9.3%	.
Cc1ccc(NC(=O)N2CCc3ccccc3C2)c(C)c1	31.0%	-4.7%	.	11.3%	-5.5%	-11.5%
O=C(CSc1cn(CCNC(=O)c2c(F)cccc2F)c2ccccc12)Nc1ccc(F)cc1	63.6%	41.9%[59 µM]	.	.	-11.2%	1.2%
S=C1NC2(CCCCC2)Nc2ccccc21	6.8%	44.7µM*	-11.0%	-15.6%	-16.8%	?
Cc1ccc(NS(=O)(=O)c2cc3c(cc2N2CCC2)NC(=O)CC3)cc1C	.	.	.	.	-14.9%	.
Cn1c(=O)n(C)c2cc(N3CCOCC3)c(NC(=O)c3ccc(Cl)cc3)cc21	13.2%	13.7%[59 µM]	.	.	9.9%	-16.5%
CC(C)OCCCN1C=C2C(=O)C(C)(OC(=O)C3CCCC3)C(=O)C=C2C=C1c1ccsc1 (stereo unspecified)	.	.	.	1.0%	.	.
CCOC(=O)N1CCN(C(=O)COC(=O)c2ccccc2NCCO)CC1	6.7%	50.1µM*	-4.3%	.	2.8%	35.8%
C=CCOc1cccc(C2/C(=C(\O)c3ccc4c(c3)OCCO4)C(=O)C(=O)N2Cc2cccnc2)c1 (stereo unspecified)	-2.4%	.	.	14.5%	?	50.1µM*
COc1ccc2c(c1)O[C@@H](c1cccc(C(F)(F)F)c1)[C@H](OC(=O)Nc1ccc(C)c(Br)c1)C2=O	.	.	.	16.1%	.	.
Cc1cccc([C@H]2[C@@H]3C=CC(C)C[C@@H]3C(=O)N2Cc2ccccc2)c1 (stereo partly specified)	.	36.5%	.	-20.6%	.	.
O=C1NN=C(CSc2n[nH]c(=S)s2)CS1	-34.8%	2.51µM*	10.5%	?	17.8µM*	79.4µM*
c1ccc(Nc2nc(NCc3ccco3)nc3nccnc23)cc1	136.9%	.	.	.	-18.4%	.
c1ccc(CSc2nnc([C@@H]3CCCN3)o2)cc1	69.6%	.	7.4%	-18.4%	?	50.1µM*
CCc1ccc(NC(=O)Cn2c(=O)n(Cc3ccco3)c(=O)c3oc4ccccc4c32)cc1	33.3%	-3.6%[59 µM]	.	.	-7.7%	-1.3%
Cc1nc(SCC(=O)Nc2ccccc2F)[nH]c(=O)c1Cc1ccccc1	38.4%	-2.4%[59 µM]	.	.	-5.2%	3.0%
Cc1ccc(C)c(-n2c(-c3ccco3)n[nH]c2=S)c1	-22.6%	.	.	.	8.91µM*	.
Cc1ccc(/C=N/NC(=O)c2cccc(S(=O)(=O)Nc3ccccc3Cl)c2)s1	-1.6%	50.1µM*	-1.8%	0.1%	?	4.0%
CCCc1nc2ccccc2n2c(-c3ccccc3)c3c(=O)n(C)c(=O)n(C)c3c12	123.4%	13.6%[59 µM]	.	.	18.9%	17.8%
Cc1ccc(S(=O)(=O)N2CCN(C(=O)COC(=O)c3ccc(O)cc3)CC2)c(C)c1	0.6%	21.7%[0.501 µM]	-11.7%	.	89.1µM*	3.1%
COc1ncnc2c1NC1=C(S2)C(=NCCC(=O)O)CC(C)(C)C1	48.1%	17.8µM*	-19.0%	14.1µM*	-31.6%	?
